KAT2A inh – blocks human GCN5L2 histone acetyltransferase; Potency, µM (top dose mostly 58.9 µM), for the others: at the highest dose activity change, negative = inhibition, usual class: inhibitors; GCN5L2 HAT assay, ThioGlo1 CoA-SH fluorescence; AID 504327; 390,000 compounds, 0.21% hits; Q92830; note: % is set by controls: 0 for no effect and ±100 for the full control effect
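GCN5L2 (20 nM) in 50mM HEPES pH 7.5, 0.1mM EDTA, 0.01% Tween-20 preincubated 15 min with compounds at room temperature. Reaction started with H3(1-25) 75uM, acetyl-CoA 70uM, ThioGlo1 50uM; CoA-thiol fluorescence (Ex340/Em540) read at 0 and 20 min.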
VDR inhibitor – inhibitors of human vitamin D receptor | P11473 | Potency, µM, for inactives: max response, negative = inhibition, hits mostly inhibitors | VDR-SRC2-3 peptide fluorescence polarization, 2 h | 400,000 compounds, 0.93% hits; note: % is set by controls: 0 for no effect and ±100 for the full control effect
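Measured by FP: displacement of SRC2-3 coactivator peptide from VDR by library compounds, following a two-hour ambient incubation.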
TSG101-PTAP inh – blocks PTAP/TSG101 interaction to inhibit HIV-1 budding. Q99816. Fluorescence polarization, FITC-PTAP peptide / Tsg101 binding. Potency, µM (doses to about 115 µM), without a hit: top-dose activity change, negative = inhibition, most hits filed as inhibitors. 340,000 tested, under 10 active. AID 493005; active = well fitted inhibition curve with a large enough effect in the main read-out, with a control signal flat, not every such curve was filed as active; inconclusive = small, poorly fitted or top-dose-only effect, or effect the other way, or a change in a side signal; inactive = no such curve, though single readings can be large or run the other way; note: % of control where 0% means no effect
Target sequence (Q99816 whole entry, looked up): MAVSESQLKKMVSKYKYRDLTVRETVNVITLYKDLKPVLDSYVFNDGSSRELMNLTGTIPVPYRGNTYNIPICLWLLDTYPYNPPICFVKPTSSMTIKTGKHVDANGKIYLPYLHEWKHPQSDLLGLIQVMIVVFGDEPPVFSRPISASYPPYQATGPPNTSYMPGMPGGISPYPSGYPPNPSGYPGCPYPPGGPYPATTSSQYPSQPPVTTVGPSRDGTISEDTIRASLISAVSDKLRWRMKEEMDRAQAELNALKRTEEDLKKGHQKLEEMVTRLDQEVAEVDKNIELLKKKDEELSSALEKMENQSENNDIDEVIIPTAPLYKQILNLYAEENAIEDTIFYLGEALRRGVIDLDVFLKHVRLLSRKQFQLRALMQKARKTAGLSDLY
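Fluorescence anisotropy tracks displacement of a FITC-tagged PTAP peptide (50 nM) from the Tsg101 binding domain (10 uM), following a 20 min room-temperature incubation at pH 7.5.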
PLK1 PBD inh – PLK1 (human) polo-box domain binding inhibition. AID 720504. Potency, µM, for inactives: max response, negative = inhibition, hits mostly inhibitors. P53350. 360,000 compounds, 2.8% hits. Plk1 PBD binding of FITC phosphopeptide, fluorescence polarization; note: series mostly up to about 57 µM; % is set by controls: 0 for no effect and ±100 for the full control effect; nearly all actives have a fitted effect of over 65% in size
USP1-UAF1 inh – inhibitors of human USP1/UAF1 deubiquitinase. O94782. recombinant USP1/UAF1, Ub-Rhodamine cleavage fluorescence. Potency, µM (top dose mostly 57.1 µM), without a hit: at the highest dose activity change, negative = inhibition, hits mostly inhibitors. 390,000 compounds, 0.23% hits. AID 743255; note: % is set by controls: 0 for no effect and ±100 for the full control effect; nearly all actives have a fitted effect of over 60% in size
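USP1/UAF1 complex (1 nM) preincubated 15 min at room temperature with compound, then Ub-Rho substrate (150 nM final) added. Kinetic fluorescence at 480/540 nm over 6 reads at 60 s intervals; 50 mM HEPES pH 7.8, 0.5 mM EDTA, 0.1 mg/ml BSA, 1 mM TCEP, 0.01% Tween-20.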
* = called active by the depositor; ? = inconclusive; nt = not tested or not shown; ! = not active in a repeat. The list is not random: actives were taken first. Their share in the collection is about 3%. Unless noted, calls come from the whole dose curve; as a rule, active = well fitted curve in the direction sought with a large enough effect; inconclusive = small, poorly fitted or top-dose-only effect, or another doubt; inactive = no such curve, though single readings can be large; an effect the other way counts as inactive or inconclusive. Potency is the fitted concentration of half-maximal effect.

SMILES	KAT2A inh	VDR inhibitor	TSG101-PTAP inh	PLK1 PBD inh	USP1-UAF1 inh
CCOC(=O)c1sc(=S)n(C)c1NC(=O)c1ccccc1C	15%	?	-5%	6µM*	0%
Cc1ccc(-n2ncc3c(=O)n(CC(N)=O)cnc32)cc1C	4µM*	-9%	-3%	0%	-20%
CCCCC/C=C\CC(O)/C=C/c1cccc(CC(O)CCCCO)n1 (stereo unspecified)	-5%	50µM*!	nt	nt	nt
Cc1ccc(C)c(NS(=O)(=O)c2ccc(NC(=O)CSc3ccc(Cl)cc3)cc2)c1	-5%	-14%	-2%	24µM*	-30%
O=C(CCc1ccccc1)NC(NC(=S)Nc1ccc(Cl)cc1)C(Cl)(Cl)Cl (stereo unspecified)	2%	0%	1%	30µM*	-19%
COc1ccc(-n2nnnc2C2CCN(S(=O)(=O)c3cccc(Cl)c3C)CC2)cc1	0%	1%	nt	nt	-17%
Cc1cc(NC(=O)CCCn2cnc([N+](=O)[O-])n2)no1	-6%	?	-4%	12µM*	-29%
O=C1C2C(c3ccccc3)C=CC(c3ccccc3)C2C(=O)N1CCO (stereo unspecified)	-2%	4%	0%	2%	?
CC1CN(c2nnc(-c3ccccc3)c3ccccc23)CC(C)O1 (stereo unspecified)	-4%	-30%	-2%	21µM*	-12%
O=C(C#Cc1ccccc1)c1ccccc1	nt	nt	nt	3µM*	-16%
N#CCC(=O)Nc1ccc(C(=O)OCC(=O)c2ccc3c(c2)OCCO3)cc1	-18%	-24%	8%	12µM*	-17%
c1ccc(-c2noc(-c3cccc4ccccc34)n2)nc1	-6%	0%	-7%	-7%	-20%
CCOC(=O)C(NCc1ccc(F)cc1)(NC(=O)c1ccccc1)C(F)(F)F (stereo unspecified)	-9%	8%	-4%	-6%	-14%
CCc1noc(-c2ccc(N3CCCCC3C)c([N+](=O)[O-])c2)n1 (stereo unspecified)	-7%	14%	nt	nt	-15%
COc1cc(OC)c(OC)cc1CN1CCCC(C(=O)N2CCCC2)C1 (stereo unspecified)	2%	-1%	-7%	6%	-17%
CN1CCN(/N=C/c2nc(-c3ccccc3Cl)n3ccccc23)CC1	4%	15%	-1%	-6%	-17%
Cc1cc(N2C(=O)C(O)=C(C(=O)c3cc4ccccc4o3)C2c2ccc(Cl)cc2)no1 (stereo unspecified)	?	-27%	-10%	?	?
O=C(O)CCN1C(=O)/C(=C\c2ccc(-c3nc4ccccc4s3)o2)SC1=S	0%	-9%	2%	8.4µM*	?
CCOC(=O)C1=NOC2C3CC(C12)C1C(=O)N(CCc2ccc(OC)c(OC)c2)C(=O)C31 (stereo unspecified)	-9%	-11%	0%	27µM*	-5%
O=C(Cc1ccccc1)NC(NC(=S)Nc1cc(Cl)ccc1Cl)C(Cl)(Cl)Cl (stereo unspecified)	3%	-23%	1%	-9%	-14%
C=C1CCN(C(C)C(=O)OCc2cccc(C)c2)S(=O)(=O)c2ccccc21 (stereo unspecified)	nt	3%	nt	nt	nt
CCOC(=O)c1sc(=S)n(-c2ccccc2Cl)c1SC	-3%	6%	-3%	-25%	?
CSc1ccc(C(=S)N2CCN(CCO)CC2)cc1	-6%	-17%	-5%	27µM*	2%
CCNC(=S)N1CCN(c2ccc([N+](=O)[O-])cc2)CC1	1%	-9%	-2%	30µM*	-17%
CC(=O)Nc1nc(=S)ss1	-26%	45µM*	1%	24µM*	-15%
SMILES	KAT2A inh	VDR inhibitor	TSG101-PTAP inh	PLK1 PBD inh	USP1-UAF1 inh
O=C1NC(c2cccc3ccccc23)Nc2ccccc21 (stereo unspecified)	nt	12%	-1%	-7%	?
Cc1ccc(OCc2nnc(SCC(=O)Nc3ccccc3C(C)C)o2)cc1	-3%	8%	nt	nt	-21%
C=CCNc1nc(-c2cc3ccccc3o2)cs1	-8%	-5%	-10%	-19%	-16%
O=C(CC1NCCNC1=O)Nc1cccc(F)c1 (stereo unspecified)	-2%	-4%	nt	nt	-12%
CN(C(=O)CSc1nnc(Nc2ccccc2)s1)c1c(N)n(Cc2ccccc2)c(=O)[nH]c1=O	-3%	-4%	-4%	21µM*	-16%
CC(C)(C)C1CCc2c(sc(NC(=O)CSc3ncn[nH]3)c2C#N)C1 (stereo unspecified)	?	-22%	-5%	19µM*	-12%
S=c1[nH]c2cnc(Cl)nc2[nH]1	nt	?	-6%	24µM*	-5%
CCn1c(CNC(=O)C23CC4CC(CC(C4)C2)C3)nnc1SCC(=O)Nc1ccc(F)cc1	-5%	4%	nt	nt	-11%
CCOC(=O)/C(C#N)=C\c1cc(OC)c(OC)cc1[N+](=O)[O-]	-11%	20µM*	-9%	7.5µM*	-13%
Cc1ccc(/C=N/N2CCOCC2)s1	-5%	0%	-3%	-4%	-15%
Cc1ccc(-c2cc(C(=O)NCCN3CCOCC3)c3ccccc3n2)o1	13µM*	8%	-1%	-13%	-23%
COc1ccc(CNC(=O)COC(=O)c2cc(S(=O)(=O)N3CCOCC3)ccc2O)cc1OC	1%	-13%	8%	-5%	-7%
O=C(CSc1ncc2c(n1)-c1ccccc1N(Cc1ccc(Cl)cc1)S2(=O)=O)c1ccccc1	-5%	10%	nt	nt	-33%
Cc1cc(C)n2c(=O)c3ccc(Cl)cc3nc2c1C#N	-2%	-11%	1%	-6%	-4%
Cc1nc2c(-c3ccccc3)c(C)[nH]n2c(=O)c1Cc1ccc(Br)cc1	1%	-5%	nt	nt	?
COc1cc(Cl)c(C)cc1NC(=O)CSc1ncc(S(=O)(=O)c2ccc(C(C)(C)C)cc2)c(=O)[nH]1	18µM*	-14%	nt	nt	?
C[C@H](CCC(=O)NCC(=O)O)C1CC[C@H]2[C@H]3C(C[C@H](O)[C@]12C)[C@@]1(C)CC[C@@H](O)C[C@H]1C[C@H]3O (stereo partly specified)	2%	-13%	nt	nt	nt
COc1ccc(NC(=O)CSc2ccc3c4c(cccc24)C(=O)c2ccccc2-3)cc1	22µM*	-3%	?	?	25µM*
CC(C)c1ccc(-c2csc(NC(=O)c3cccs3)c2C(=O)O)cc1	-10%	-19%	0%	34µM*	-27%
CCc1ccc(NC(=O)CS(=O)CC(=O)Nc2ccc(-n3cnnn3)c(C)c2)cc1 (stereo unspecified)	-2%	-16%	-2%	-15%	21%
CN1CCN(C(c2ccc(F)cc2)c2nnnn2Cc2cccs2)CC1 (stereo unspecified)	3%	12%	-3%	-11%	0%
O=C1NC(=O)/C(=C\c2ccc(Cl)nc2)S1	-1%	?	2%	27µM*	-16%
C=C(C)Cn1c(SCC(=O)Nc2cccc(Cl)c2)nc2sc3c(c2c1=O)CCCC3	1%	-9%	nt	nt	-19%
Cn1cnc2c(ncn2[C@@H]2O[C@H](CO)[C@@H](O)[C@H]2O)c1=N	22%	-1%	nt	nt	nt
COC(=O)C1=CN(c2ccc(C(C)(C)C)cc2)C(N)=C(C#N)C1c1cccc2ccccc12 (stereo unspecified)	nt	nt	nt	0%	nt
